# TDP-43 yeast inh = qHTS of TDP-43 Inhibitors | Potency, µM (highest dose often 46.1 µM), inactives show at the highest dose growth rescue (activation), actives largely listed as activators | TDP-43 expressing yeast growth rescue, BacTiter-Glo, 24 h | 1.8% of 410,000 active; note: % of control where 0% means no effect; nearly all actives have a fitted effect of over 50% in size
#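 In this qHTS, compounds that restore growth of yeast expressing TDP-43 appear as activators. Cells (OD600=0.02, galactose medium, raffinose-pregrown) are incubated with compound 24 hr at 30 deg C and growth is quantified by BacTiter-Glo.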
# FUS suppressor = qHTS for Suppressors of FUS Proteinopathy: Primary screen using FUS-linked yeast assay. S. cerevisiae FUS-expressing, growth rescue, OD600, 24 h. Potency, µM (top dose mostly 76.6 µM), actives largely listed as activators. 0.24% of 390,000 active;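 note: plate controls were DMSO vehicle for no effect and reference control for full effect; nearly all actives have a fitted effect of over 55% in size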
#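 Absorbance at 600 nm, taken 24hr after compound addition, measured rescue of FUS-yeast growth at 30C. Induction used 2% galactose with seeding at OD 0.005. Controls: CP55940 from 92uM final, DMSO only.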
# Mito fusion yeast = qHTS Assay for Small Molecule Inhibitors of Mitochondrial Division or Activators of Mitochondrial Fusion. S. cerevisiae fusion-defective mutant growth rescue, CellTiterGlo 48 h. Potency, µM (highest dose often 46.1 µM), for the others: at the top dose growth rescue (activation), most hits filed as activators. 0.23% of 320,000 active; note: % of control where 0% means no effect; nearly all actives have a fitted effect of over 45% in size
#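 Read-out: ATP-based luminescence (CellTiterGlo, 10 min ambient) reporting growth of fusion-defective ts yeast after 48 hours at 37C on glycerol/ethanol YPEG medium in the presence of compound.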
# Abeta yeast res = qHTS for compounds that reverse cellular toxicity of Amyloid beta (A-beta) peptide in yeast: Primary Screen; AID 1347071, 2019; yeast expressing A-beta42, growth rescue, OD600, 48 h; response scale: 0% DMSO, 100% iron-clioquinol control; 0.063% of 410,000 active; Potency, µM (highest dose often 46.1 µM), usual class: activators; note: nearly all actives have a fitted effect of over 55% in size
#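 Growth rescue measured by 600 nm absorbance after 48 h yeast culture at 30 C with compound. Values normalized between DMSO and an equimolar ferric chloride plus clioquinol control.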
# aSyn yeast inh = qHTS of alpha-syn Inhibitors; Yeast expressing alpha-synuclein, growth rescue, BacTiter-Glo, 24 h; Potency, µM (titrated, usually from 46.1 µM), without a hit: top-dose growth rescue (activation), most hits filed as activators; 0.14% of 370,000 active; AID 652106, 2013; note: % of control where 0% means no effect; nearly all actives have a fitted effect of over 65% in size
#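 Galactose-induced alpha-syn yeast (OD600=0.02, raffinose-pregrown) + pinned cpd, 24 hr, 30 deg C; growth by BacTiter-Glo luminescence. Growth restoration scores as activation.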
# Active calls of the source: *; i = inactive; ? = inconclusive; . = not tested or not shown; [ ] = another dose, or the depositor's remark. Only some compounds are listed: those with a hit (about 2.2% of all), similar ones and a draw of the others. Calls come from the whole dose curve; as a rule, active = well fitted curve in the direction sought with a large enough effect; inconclusive = small, poorly fitted or top-dose-only effect, or another doubt; inactive = no such curve, though single readings can be large; an effect the other way counts as inactive or inconclusive. Potency is the fitted concentration of half-maximal effect.
SMILES,TDP-43 yeast inh,FUS suppressor,Mito fusion yeast,Abeta yeast res,aSyn yeast inh
O=C(c1cccc(Cl)c1)N1CCN(c2ccnc3cc(Cl)ccc23)CC1,.,i,.,.,.
CCOc1ccc(N2CC(NS(=O)(=O)c3cccs3)CC2=O)cc1 (stereo not given),-16.2%,i,-3.4%,i,-0.9%
Cc1c(NS(C)(=O)=O)cccc1-c1nc2cccnc2s1,12.6%,i,0.3%,i,-2.5%
CCOC(=O)[C@]12CCCC=C1N(Cc1ccco1)C(=O)[C@H](CC(=O)NCCc1ccccc1OC)C2,11.0%,i,.,i,1.9%
Cc1ccc(-c2csc(NC(=O)CSC3=NCCS3)n2)cc1,7.08µM*,i,15.5%,i,.
CCC(CC)COC(=O)C(C#N)c1nc2ccccc2nc1N1CCOCC1 (stereo not given),20µM*,i,11.5%,i,6.2%
Cc1ccccc1-c1cc2nc(OCC3CCCO3)n(C)c(=O)c2s1 (stereo not given),?,?,.,i,26.1%
CN1CCC(=O)N([C@H](COc2ccccc2)Cc2ccccc2)CC1,10.5%,i,1.5%,i,2.8%
O=S1(=O)c2ccc(Br)cc2OC[C@@H](Cc2ccccc2)N1Cc1cn(CCC2OCCO2)nn1,.,i,.,.,.
O=C(NCCc1ccccc1)c1nc2ncccn2n1,-7.5%,i,-1.1%,i,-1.4%
CC1=Nc2cc(C(=O)O)ccc2Sc2ccc(Br)cc21,35.5µM*,i,13.8%,i,-7.7%
O=C(NC(=S)Nc1ccccc1N1CCCC1)c1ccc(F)cc1,25.1µM*,.,2.9%,i,-13.4%
COC(=O)c1ccc(S(=O)(=O)N2CCC(NC(=O)CCc3ccccc3)CC2)cc1,.,i,.,.,.
CCSC1=NCCN1C(=O)Cc1ccc(-c2ccccc2)cc1,14.1µM*,i,-6.7%,i,5.4%
CCCCCCCC/C=C\CCCCCCCC(=O)NCc1ccc(O)c(OC)c1,.,.,-16.8%,.,2.3%
CC(C)C(=O)N1CCC1(C)C(=O)Nc1ccccc1OC(F)F (stereo not given),21.0%,i,.,i,2.7%
Cc1ccc(S(=O)(=O)N2[C@@H](c3cccc(Cl)c3)C(C(=O)O)=CC[C@H]2c2ccc3c(c2)OCO3)cc1,5.2%,i,-10.4%,i,-2.3%
COc1cc2c(NC3CCN(C)CC3)nc(N3CCCN(C)CC3)nc2cc1OCCN(C)C,.,.,.,.,-3.5%
C=CCOc1ccc(/C=C/C(=O)OCC(=O)NCCc2ccccc2)cc1,25.1µM*,i,5.4%,i,24.2%
Cc1cccn2c(=O)c(C=O)c(Cl)nc12,10µM*,i,-4.8%,i,21.4%
CSc1nccc(-c2c(-c3ccc(Cl)cc3)noc2C)n1,17.8µM*,i,19.6%,i,-13.9%
COc1ccc(NC(=O)N[C@H]2C=C[C@@H](CC(=O)NC3CCC3)O[C@@H]2CO)cc1,28.5%,i,.,i,-5.7%
CC1(C(=O)Nc2ccc(Cl)c(Cl)c2)CCN1Cc1ccccc1OC(F)F (stereo not given),22.4µM*,i,.,i,-35.6%
Cn1c(OCC2CCCO2)nc2cc(-c3ccccc3)sc2c1=O (stereo not given),35.5µM*,i,.,i,11.1%
C[C@H]1CC[C@H]2C(=O)N3[C@H](c4ccccc4Br)[C@@H](C)CC[C@H]3C(=O)N2[C@@H]1c1ccccc1Br,.,.,22.4µM*,.,.
COc1cccc(-c2coc3cc4oc(=O)c(CCC(=O)O)c(C)c4cc23)c1,-33.0%,i,22.4µM*,i,-78.8%
O=C(CCCc1cccs1)Nc1ccc2c(c1)OCO2,3.8%,i,-0.1%,i,-5.6%
COc1ccc(-n2c(SCc3nc4ccccc4[nH]3)nc3ccccc3c2=O)cc1,.,35.5µM*,.,.,.

# Assay outcomes (PubChem BioAssay)
